# Calb FLC: affects C. albicans growth with fluconazole | C. albicans CaCi-2 (fluconazole-resistant clinical isolate) + fluconazole, Alamar Blue growth, 48 h | growth inhibition, % (concentration not given with the values) | 0.57% of 300,000 active | AID 1979;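 active means growth inhibition above about 58% in most replicates, limit read from the data, passing the limit was not always enough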;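 further: all wells also contain fluconazole at 8 µg/ml as a sub-toxic cotreatment; 0% = median of DMSO wells and 100% = median of geldanamycin control wells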
# ATG4B inh: inhibitors of human ATG4B cysteine protease. Q9Y4P1. ATG4B cleavage of LC3-PLA2, NBD-HPC fluorescence, 1 h. inhibition, % at 8.33 µM. 0.51% of 340,000 active. AID 504462; in the data active means inhibition above about 40%
# NadD block: blocks S. aureus nicotinate mononucleotide adenylyltransferase. purified NadD enzyme, colorimetric absorbance read-out. 0.78% of 360,000 active. AID 602399. inhibition, % at 20 µM; in the data active means inhibition above about 26%
# FAS TE block: blocks the thioesterase domain of human fatty acid synthase. P49327. recombinant FAS-TE, OMFH fluorogenic substrate, fluorescence endpoint. inhibition, % at 15 µM. 0.67% of 360,000 active. AID 602261;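 active means compounds whose normalised, plate-corrected inhibition of enzyme fluorescence in the single-dose primary screen is 50% or more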;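 further: 0% = DMSO with enzyme and 100% = substrate without enzyme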
# SUMO Mot1 rescue: SUMOylation pathway inhibition by Mot1-301 growth rescue; 1% of 320,000 active; growth rescue, % at 18.8 µM; S. cerevisiae Mot1-301 growth rescue, ATP luminescence, 38.5C; percent above DMSO median, 100 means doubled;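 active means every valid replicate shows activation above 250% relative to neutral control wells; inactive means the rest, any valid replicate at or below 250%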;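 further: OY570 slx delta 5 strain wells were the positive control but not used for scaling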
# Active calls of the source: *; · = not tested or not shown. An excerpt weighted towards active compounds, which were near 3.1% of everything screened.
SMILES,Calb FLC,ATG4B inh,NadD block,FAS TE block,SUMO Mot1 rescue
Cc1ccc(C)c(NC(=O)c2ccccc2C(=O)c2ccccc2)c1,-2,·,2,11,715*
Cc1c(CCOC(=O)C23CC4CC(CC(C)(C4)C2)C3)sc[n+]1Cc1ccccc1,101*,4,4,8,-14
COc1cccc2c1C(=O)c1c(O)c3c(c(O)c1C2=O)C[C@@](O)(C(=O)CO)C[C@@H]3O[C@H]1C[C@H](N)[C@@H](O)[C@H](C)O1,·,-14,57*,-88,-33
Nc1c(S(=O)(=O)c2cccs2)c2nc3ccccc3nc2n1Cc1ccccc1,7,-13,16,12,1
CCC(=O)c1ccc(OCC(O)CN2CCN(S(=O)(=O)N3CCCCC3)CC2)cc1 (configuration not stated),-12,-2,0,-2,286*
O=C(Nc1ccncc1)c1ccc(Br)cc1,93*,0,-7,-3,42
CCC(C(=O)OCC(=O)NCc1ccc2c(c1)OCO2)c1ccccc1 (configuration not stated),·,-8,-1,3,2
CC(C)(C)Sc1ccc([N+](=O)[O-])cc1C(=O)Nc1ccncc1,-1,-8,-3,2,2
COc1cc(/C=C2/CC/C(=C/c3ccc(O)c(OC)c3)C2=O)ccc1O,-8,29,17,-5,-18
C[C@@H]1C(c2cccc(Cl)c2)=NN(c2ccccc2)[C@H]1C(=O)N1CCOC1=O,·,5,0,18,·
O=C1CCc2ccc(OCCCCN3CCN(c4cccc(Cl)c4Cl)CC3)cc2N1,105*,0,-2,17,60
Cc1ccccc1C(C(=O)NC1CCCC1)N(C(=O)Cc1cccs1)c1ccc2c(c1)OCCO2 (configuration not stated),53,-9,-3,54*,-13
CCCC(=O)NC(c1ccc(Cl)cc1)c1ccc2cccnc2c1O (configuration not stated),108*,6,-1,-1,1
COc1ccc(-c2ccc(=O)n(CC(=O)Nc3cccc(O)c3)n2)cc1OC,111*,6,0,-6,-6
CC1(CCc2ccccc2)NC(=O)N(CC(=O)Nc2ccc3c(c2)OCCO3)C1=O (configuration not stated),110*,-6,-4,2,·
NC(=S)n1[nH]c(-c2ccccc2)c(N=Nc2ccccc2C(=O)N2CCOCC2)c1=O,100*,-7,4,-3,6
COc1ccc(C(C(=O)NC2CCCCC2)N(C(=O)CCl)c2cccc(Cl)c2)cc1 (configuration not stated),-7,7,2,-4,328*
Cc1ccc(-n2nc(C(=O)N3CCOCC3)cc2-c2ccc(Cl)cc2)cc1,5,-3,-4,14,-5
O=[N+]([O-])c1cc([N+](=O)[O-])c(Oc2cc(Cl)ccc2Cl)cc1NC1CCCCCCC1,-1,11,2,37,2
CCc1ccc(NC(=O)CCCOc2cc(=O)n(C)c3ccccc23)cc1,·,·,-6,5,·
COc1c(Br)cc([N+](=O)[O-])c(OC)c1C(=O)NC(=O)Nc1c(Cl)cccc1Cl,84*,-2,-1,35,-4
CN(C)c1ccc(C=c2c3ccccc3n3c2c2ccccc2[n+]3C)cc1,·,29,54*,3,·
Nc1nonc1-n1nnc(C(=O)N/N=C/c2ccc(OCc3cccc(Cl)c3)cc2)c1CN1CCCCC1,0,1,22,19,12
CCOC(=O)C1(CCOC)CCN(Cc2ccc3nonc3c2)CC1,6,-7,-1,-2,327*
COc1ccc(C(C(=O)NC2CCCCC2)N(C(=O)CCl)c2ccc(OC)cc2)cc1 (configuration not stated),-14,-1,0,2,2
SMILES,Calb FLC,ATG4B inh,NadD block,FAS TE block,SUMO Mot1 rescue
CN1CCc2cc3c(c4c2[C@H]1[C@H](O)c1ccccc1-4)OCO3,95*,-9,6,-10,-7
CCCCOc1ccccc1C1NC(=O)NC(C)=C1C(=O)OCCOCC (configuration not stated),0,-1,-1,-8,-9
Cc1cc(O)c(C=O)c2c1C(=O)Oc1c(CO)c(O)c3c(c1O2)C(O)OC3=O (configuration not stated),·,86*,34*,0,-19
CCN(C(=O)c1ccc2c(=O)n3c(nc2c1)CCCCC3)c1ccc(F)cc1,7,-7,-3,1,206
CCOC(=O)C1CCN(C(=O)c2ccc3c(c2)C(=O)N(c2ccccc2C)C3=O)CC1,-3,-4,-1,-1,-9
CCOc1ccc(NC(=O)CN(C)C(=O)c2ccccc2CCc2ccccc2)cc1OCC,9,6,-6,14,-1
COc1ccc(OCC(=O)N(Cc2ccc(C)o2)C2CCS(=O)(=O)C2)cc1 (configuration not stated),-5,0,-5,0,-7
CC12CCC(=O)N1C(C(=O)NNC(=O)COc1ccc(Br)cc1)CS2 (configuration not stated),2,-6,4,-4,19
CC(=O)Nc1cccc(OCC(O)Cn2cnc3ccccc32)c1 (configuration not stated),11,0,-5,-11,12
COc1cccc(C(=O)N2CCC(N3CC(C)OC(C)C3)CC2)c1 (configuration not stated),-5,-2,-5,-14,16
CC(C)(C)c1ccc(-c2cn(-c3ccc(Br)cc3)c3[n+]2CCCS3)cc1,102*,5,2,-5,·
CC1NC(=O)c2cccnc2-n2c1nc1ccccc1c2=O (configuration not stated),·,·,1,-10,·
O=C(N/N=C/c1cccc(Cl)c1Cl)Nc1ccccc1,10,-11,2,-1,15
CC(C)NC(=S)Nc1c(N)[nH]c(=O)[nH]c1=O,6,-2,-6,-8,343*
CCCC(=O)NC(c1ccc(C)cc1)c1ccc2cccnc2c1O (configuration not stated),86*,-1,1,5,1
CSCC[C@H](NC(=O)Nc1ccc(S(N)(=O)=O)cc1)C(=O)O,-9,1,-4,-3,-23
Cn1cnnc1SCc1ccc(C(=O)N=Nc2c(O)n(Cc3ccc(Cl)cc3)c3ccccc23)cc1,-4,-29,35*,18,61
O=C(CCN1CCN(Cc2ccccc2)CC1)Nc1ccccc1Cl,4,-8,-10,-5,327*
COc1ccccc1Cc1c(-c2ccc(F)cc2)nc2ccc(Br)cn12,·,·,7,1,·
Cc1ccc(C)c(-c2cc(C(=O)Nc3sc(C)c(C)c3C(N)=O)c3ccccc3n2)c1,-3,19,35*,37,-5
Cc1c(NC(=O)c2cccs2)cccc1-c1nc2ccccc2s1,-25,7,-8,13,387*
CC/C(=N\N=C1\SC(C)C(=O)N1Cc1ccco1)c1ccccc1 (configuration not stated),0,16,-4,15,-4
COc1ccc(CNC(=O)Cc2ccc(OC)c(S(=O)(=O)N3CCOCC3)c2)cc1,-1,2,1,-1,-6
CC(C)(C)c1ccc2c(c1)OC(C(=O)N/N=C/c1ccc([N+](=O)[O-])o1)CO2 (configuration not stated),10,7,9,42,-4
O=C(N/N=C\C=C\c1ccc([N+](=O)[O-])o1)c1cccs1,91*,-1,-7,2,-6
O=C(NC(=S)N1CCCCCC1)c1ccccc1,-1,5,3,-7,4
Cn1cccc1C(NC(=O)c1ccccc1)C(Cl)(Cl)Cl (configuration not stated),-13,2,-9,3,3
CC(C)CC(NC(=O)c1ccc(Cl)cc1Cl)C(=O)O (configuration not stated),0,0,0,-12,271*

# Screening data deposited in PubChem BioAssay by several laboratories.
